High-throughput results deposited in PubChem by National Center for Advancing Translational Sciences (NCATS).
D1 agonist: activates the human D1 dopamine receptor; 1% of 360,000 active; activation, % at 2 µM; P21728; AID 504660; HEK293 T-REx D1 cells, calcium flux, agonist mode; in the data active = activation above about 30%; note: 0% is about no effect
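Tetracycline-induced HEK293 TREx D1 cells, force-coupled to calcium signalling, were dye-loaded with a no-wash calcium kit. Compound was pin-added after a 10 s baseline. Fluorescence was read kinetically at 1 cycle/s for 180 s, with calcium rises flagged as agonism.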
USP2a block: blocks human ubiquitin-specific protease USP2a. O75604. USP2 core, Ub-CHOP2 coupled fluorogenic reporter, 485/531. Potency, µM (doses to about 38.3 µM), for the others: top-dose activity change, negative = inhibition, hits mostly inhibitors. 0.01% of 330,000 active. AID 463254;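 note: potency is the fitted concentration of half-maximal effect; plate controls were DMSO wells for no effect and full inhibition by NEM control for full effect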
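Cell-free coupled assay: 10nM USP2 core preincubated 30min RT with compound in Tris-HCl pH 8.0/CaCl2/CHAPS buffer, then 25nM Ub-CHOP2 and 25nM reporter substrate; fluorescence (Ex 485/Em 531) read after 60min RT, normalized to NEM inhibition, concentration-response curves fitted.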
D1 PAM: enhances dopamine response at the human D1 receptor; AID 504651; 0.036% of 360,000 active; potentiation, % at 10 µM; HEK293 TREx D1 cells, calcium flux, dopamine EC20 potentiation; P21728; in the data active = potentiation above about 30%; note: 0% is about no effect
D1 antagonist: human D1 dopamine receptor antagonism; activity change, negative = inhibition, % at 10 µM; P21728; 3.2% of 360,000 active; AID 504652; HEK293 TREx D1 cells, calcium flux, dopamine EC80; hits give low values; in the data active = activity change below about -30%; note: % is set by controls: 0 for no effect and ±100 for the full control effect
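After overnight tetracycline induction at 30 C, force-coupled D1 HEK293 cells took up a no-wash calcium dye at room temperature. Compounds were added and monitored 180 s, and the response to EC80 dopamine was then recorded.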
Eya2 phos inh: blocks the phosphatase activity of human Eya2 | O00167 | recombinant Eya2, OMFP fluorescence dephosphorylation (OMFP is methylfluorescein phosphate) | 0.006% of 330,000 active | Potency, µM (titrated, usually from 76.9 µM), for inactives: at the top dose activity, negative = inhibition, usual class: inhibitors; note: potency is the fitted concentration of half-maximal effect; % is set by controls: 0 for no effect and ±100 for the full control effect
Target sequence (O00167 whole entry, looked up): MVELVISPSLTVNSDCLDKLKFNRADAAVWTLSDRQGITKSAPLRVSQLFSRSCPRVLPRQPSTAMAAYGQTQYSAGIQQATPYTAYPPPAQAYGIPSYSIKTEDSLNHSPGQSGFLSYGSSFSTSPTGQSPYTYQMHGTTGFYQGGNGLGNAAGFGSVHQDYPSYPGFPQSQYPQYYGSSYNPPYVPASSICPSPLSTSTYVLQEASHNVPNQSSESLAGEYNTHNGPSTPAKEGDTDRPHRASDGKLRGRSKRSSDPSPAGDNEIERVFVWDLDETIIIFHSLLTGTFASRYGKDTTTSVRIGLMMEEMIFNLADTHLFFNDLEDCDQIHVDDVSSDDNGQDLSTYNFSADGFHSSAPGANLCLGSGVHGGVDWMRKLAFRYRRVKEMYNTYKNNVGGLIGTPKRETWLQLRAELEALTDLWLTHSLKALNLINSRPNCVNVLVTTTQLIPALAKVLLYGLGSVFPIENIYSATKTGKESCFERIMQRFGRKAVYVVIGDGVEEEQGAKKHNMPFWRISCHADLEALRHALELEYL
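Eya2 protein (added as 0.2 uM solution) was preincubated with compound for 10 min at ambient temperature in 50 mM HEPES pH 7.5, 50 mM NaCl, 5 uM MgCl2, 0.05% BSA, 1 mM DTT. OMFP (added at 50 uM) then reacted 10 min; fluorescence read at 485/525 nm.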
GALK inhibitor: blocks human galactokinase activity; AID 1868; Purified GALK, Kinase-Glo residual ATP luminescence; Potency, µM (highest dose often 57.5 µM), without a hit: at the highest dose activity change, negative = inhibition, usual class: inhibitors; 0.007% of 270,000 active; note: potency is the fitted concentration of half-maximal effect; % is set by controls: 0 for no effect and ±100 for the full control effect
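Compounds were pin-transferred into ATP buffer (35 uM final), then GALK plus galactose (5 nM, 100 uM final) was added. After 1 h at room temperature, Kinase-Glo Plus was added and luminescence read after 10 min.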
* = called active by the depositor; . = no result given; ! = repeats disagree; [ ] = remark or other dose. Hits are enriched below; roughly 3.9% of the tested compounds scored in any of these assays. Unless noted, calls come from the whole dose curve; as a rule, active = well fitted inhibition curve with a large enough effect; inconclusive = small, poorly fitted or top-dose-only effect, or effect the other way; inactive = flat fitted curve, though single readings scatter.

SMILES | D1 agonist | USP2a block | D1 PAM | D1 antagonist | Eya2 phos inh | GALK inhibitor
CCC(NC(=O)Nc1cccc(C)c1)c1c(-n2cccc2)sc2c1CCN(C)C2 (configuration not stated) | 5 | . | -3 | -3 | . | .
O=C(NC1CCCc2ccccc21)c1ccc(=O)[nH]c1 (configuration not stated) | 1 | 2% | -2 | -39* | 4% | .
CCCCNC(=O)COC(=O)c1cc(F)c(F)cc1Cl | 0 | 3% | 2 | -21 | 3% | 0%
COc1ccccc1N1CCN(C(=O)c2cc(-c3ccc(C)cc3)on2)CC1 | 2 | -9% | -4 | -45* | -24% | 0%
CCOc1ccccc1NC(=O)COC(=O)C1CC1 | 3 | 3% | -2 | -17 | 3% | 1%
Cc1cc(C(=O)NC2CCCc3c2cnn3-c2cccc(C)c2C)no1 (configuration not stated) | 5 | -3% | -6 | -38* | -7% | 3%
COc1ccc(C2CC(c3cccc(C)c3)n3nc(N)nc3N2)cc1 (configuration not stated) | 0 | 2% | 0 | -31* | -17% | 0%
CCOc1ccc(OCC(=O)Nc2ccc(S(N)(=O)=O)cc2)cc1 | 2 | -2% | -5 | -34* | 0% | 4%
COc1ccc(OC)c(NC(=O)C(=O)N/N=C/c2ccccc2[N+](=O)[O-])c1 | 0 | 0% | -7 | -34* | 18% | 0%
O=C(CSc1ncn[nH]1)Nc1ccc(S(=O)(=O)N2CCCC2)cc1 | 2 | -2% | 5 | -2 | 7% | 1%
CCc1ccc(-n2nc(CO)c(C(=O)NCc3cccnc3)n2)cc1 | -1 | . | 2 | 1 | . | .
CN1C(=O)CC(c2ccccc2)CC1=O | 4 | -1% | -2 | -7 | -4% | .
CC(C)(C)N(NC(=O)Nc1ccc(F)cc1)C(=O)c1ccccc1 | 5 | 0% | 3 | 14 | -5% | 2%
Cc1nn(-c2ccccn2)c2c1C(c1ccsc1)C1=C(CCCC1=O)N2 (configuration not stated) | 0 | 2% | -4 | -86* | -23% | 0%
CCOc1ccccc1CNC(=O)Cn1ccc2cc(S(=O)(=O)N3CCCCCC3)ccc21 | 7 | 2% | 6 | -4 | -3% | -6%
CCOc1ccc(C(c2c(O)cc(C)n(CCOC)c2=O)N2CCN(c3ccc(F)cc3)CC2)cc1 (configuration not stated) | 2 | . | -3 | 8 | . | .
CCCc1cc(=O)n2[nH]c(NCc3cccs3)nc2n1 | 6 | 3% | 2 | -37* | -17% | 1%
N=C(N)SCc1ccc(Cl)cc1Cl | 34* | 3% | 2 | 6 | -5% | .
COC(=O)c1ccc(N)c(N=CC2=C(O)CC(C)(C)CC2=O)c1 | 10 | 7% | -4 | 3 | 2% | 3%
O=C(c1ccc(F)cc1)N1CCN(C2CCC(c3ccccc3)CC2)CC1 (configuration not stated) | 3 | -4% | 1 | -41* | -7% | -1%
Cc1ccc2c(=O)cc(CSc3ncn[nH]3)[nH]c2c1C | 2 | . | -1 | -9 | . | .
Cn1c(CN2CCCCC2)nc2cc(NS(=O)(=O)c3ccc(Cl)cc3)ccc21 | 52* | 1% | -8 | -17 | -17% | 3%
COc1ccc(CCNc2ncnc3c2cnn3-c2ccc(C)c(Cl)c2)cc1 | 3 | . | -4 | -63* | . | .
CCCCCn1c(=N)c(S(=O)(=O)c2ccc(C)cc2)cc2c(=O)n3cc(C)ccc3nc21 | 0 | . | 2 | -4 | . | .
Nn1c(Cc2cccc3ccccc23)nnc1SCCOc1ccc(F)cc1 | 5 | 4% | -4 | -98* | -1% | 1%
SMILES | D1 agonist | USP2a block | D1 PAM | D1 antagonist | Eya2 phos inh | GALK inhibitor
CNc1snc(C)c1C(=O)OC(C)C(=O)Nc1cccc(C)c1 (configuration not stated) | . | 2% | . | . | 6% | .
O=C(Cn1c(NCCO)nc2ccccc21)N1CCN(Cc2ccccc2)CC1 | 1 | 2% | -1 | -41* | -4% | -2%
CC(C)Cc1ccc(S(=O)(=O)Nc2cc3c(cc2N2CCOCC2)n(C)c(=O)c(=O)n3C)cc1 | 0 | . | 0 | 20 | . | .
CN(C)c1ccc(C2C=C(c3ccccc3)Nc3nnnn32)cc1 (configuration not stated) | 31* | . | -4 | -14 | . | .
Nc1c2c(nc3ccn(Cc4ccccc4)c(=O)c13)CCC2 | 2 | 1% | -7 | -12 | 7%[15.4 µM] | 1%
CN(C)C(CNC(=O)c1cc(S(=O)(=O)N(C)c2ccccc2)ccc1Cl)c1cccs1 (configuration not stated) | 12 | 0% | -8 | -44* | 4% | 6%
CCN(C(=O)CCc1nc(-c2ccc(OC)cc2)no1)c1cc(OC)ccc1OC | 30 | -12% | -4 | -49* | -25% | 0%
CCOc1ccccc1C(=O)N(Cc1ccc(N(C)C)cc1)CC1CCCO1 (configuration not stated) | 0 | . | 5 | -11 | . | .
Cc1ccc(CN(Cc2ccco2)C(=S)NCC(=O)NC2CC2)cc1 | 2 | 1% | -2 | -31* | -1% | 1%
Cc1cc(/C=C(\C#N)C(N)=O)c(C)n1-c1ccc(N2CCOCC2)c([N+](=O)[O-])c1 | 12 | 2% | -10 | -32* | -7% | -1%
O=C(/C(N=Nc1cccc([N+](=O)[O-])c1)=C(/O)c1ccc(Br)cc1)C(F)(F)F | 13 | 1% | -14 | -30* | 5% | -1%
COc1cccc(-c2c(C(=O)N/N=C/c3sccc3C)nnn2-c2nonc2N)c1 | 2 | 3% | 2 | 8 | 9% | -2%
CC(C)c1ccc(NC(=O)Cn2c(=O)oc3cc(S(=O)(=O)N4CCCC4)ccc32)cc1 | 4 | . | -3 | -36* | . | .
Cc1ccc(C)c(NC(=O)Cn2c(=O)n(Cc3ccc4c(c3)OCO4)c(=O)c3oc4ccccc4c32)c1 | 1 | . | -3 | -2 | . | .
O=C(NCCc1ccc(Cl)cc1)c1nc(-c2cccc(F)c2)n2c1CCCCC2 | 17 | . | 2 | 21 | . | .
N#C/C(=C\c1ccc(N2CCOCC2)o1)C(=O)NCC1CCCO1 (configuration not stated) | 1 | 0% | 0 | -13 | -10% | 0%
COC(=O)c1cn[nH]c1N | 4 | 2% | -10 | -30* | -30% | -1%
Cc1cnc(C(=O)OCC(=O)c2ccc(C3CCCCC3)cc2)cn1 | 7 | 0% | -2 | -31* | -9% | .
O=C(COC(=O)CCc1ccc(S(=O)(=O)N2CCOCC2)cc1)Nc1ccc(Cl)cn1 | 36*! | 0% | -8 | -8 | 2% | -2%
COc1ccc(C2CNC(=O)C2)cc1OC1CCCC1 (configuration not stated) | 1 | 0% | 2 | -42*! | 7% | -2%
